Experimental data as given in PubChem BioAssay (Tox21).
Records with an inconclusive call do not appear. The source made the active and inactive calls. Unless noted, calls come from the whole dose curve; as a rule, active = well fitted curve in the direction sought with a large enough effect in the repeat runs; inconclusive = weak or mixed curves; inactive = no such curve, though single readings can be large; an effect the other way counts as inactive or inconclusive.

Columns and labels:
[1] = qHTS assay to identify small molecule antagonists of the peroxisome proliferator-activated receptor delta (PPARd) signaling pathway - cell viability counter screen (AID 743213); note: % is set by controls: 0 for no effect and ±100 for the full control effect; nearly all actives have a fitted effect of over 50% in size
Summary of the method: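 Cytotoxicity counter screen: CellTiter-Glo luminescence read 30 min after addition, in the same wells as the reporter assay. There, PPARd UAS-bla HEK293H cells (3000/well) were treated 17 h at 37 C with compound and 300 nM L165041.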

[2] = molecular target: Peroxisome proliferator-activated receptor delta (Homo sapiens) (UniProt Q03181); assay: qHTS assay to identify small molecule antagonists of the peroxisome proliferator-activated receptor delta (PPARd) signaling pathway (AID 743215; active = well fitted inhibition curve with a large enough effect in the signal ratio in the repeat runs, not every such curve was filed as active; the % refers to the signal ratio;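 note: cells stimulated with agonist L165041 at 300 nM final during compound exposure; series mostly up to about 62 µM; % is set by controls: 0 for no effect and ±100 for the full control effect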)
Summary of the method: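 Here, a reporter line (HEK293H, beta-lactamase under a UAS) measures PPARd signaling. Compounds are tested against agonist L165041 at 300 nM final concentration over 17 h at 37 C, with fluorescence read after substrate.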

[3] = qHTS assay to identify small molecule agonists of the farnesoid-X-receptor (FXR) signaling pathway - cell viability counter screen (AID 743218); note: % is set by controls: 0 for no effect and ±100 for the full control effect; nearly all actives have a fitted effect of over 45% in size
Summary of the method: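 Quantitative HTS counter screen measuring ATP-based viability via CellTiter-Glo luminescence in HEK 293T cells carrying a UAS-driven beta-lactamase reporter, after 16 h compound exposure at 37 C.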

[4] = qHTS assay to identify small molecule agonists of the vitamin D receptor (VDR) signaling pathway - cell viability counter screen (AID 743224); note: series mostly up to about 63 µM; % is set by controls: 0 for no effect and ±100 for the full control effect; nearly all actives have a fitted effect of over 50% in size
Summary of the method: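 CellTiter-Glo viability readout on VDR-bla cells, measured after 16 h of compound treatment at 37C in the same wells.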

[5] = qHTS assay to identify small molecule antagonists of the vitamin D receptor (VDR) signaling pathway - cell viability counter screen (AID 743225); note: % is set by controls: 0 for no effect and ±100 for the full control effect; nearly all actives have a fitted effect of over 50% in size
Summary of the method: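 Viability counter screen run in the same wells as the beta-lactamase reporter assay: HEK 293T VDR-UAS-bla cells, 16 h compound exposure at 37C with 3 nM (final) 1-alpha,25-dihydroxyvitamin D3. CellTiter-Glo luminescence, 30 min, room temperature.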

[6] = qHTS assay to identify small molecule agonists of the NFkB signaling pathway (AID 1159509; active = well fitted curve in the direction sought with a large enough effect in the signal ratio in the repeat runs, not every such curve was filed as active; the % refers to the signal ratio; note: series mostly up to about 61 µM; % is set by controls: 0 for no effect and ±100 for the full control effect)
Summary of the method: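 Agonist activity was read as beta-lactamase-driven FRET change (460 and 530 nm emission, 405 nm excitation) following 1.5 hr substrate loading at room temperature. Beforehand, ME-180 NFkB-bla reporter cells were treated with compounds for 5 hr at 37 C.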

[7] = qHTS assay to identify small molecule agonists of the NFkB signaling pathway - cell viability counter screen (AID 1159515; calls by dose curve; note: series mostly up to about 61 µM; % is set by controls: 0 for no effect and ±100 for the full control effect; nearly all actives have a fitted effect of over 55% in size)
Summary of the method: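 Tox21 library compounds were tested for cytotoxicity against NFkB-bla ME-180 cells during a 5 hr exposure at 37 C. CellTiter-Glo luminescence served as the viability read-out.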

[8] = qHTS assay to identify small molecule agonists of the endoplasmic reticulum stress response signaling pathway (AID 1159516; active = well fitted activation curve with a large enough effect in the signal ratio in the repeat runs, not every such curve was filed as active; the % refers to the signal ratio; note: % is set by controls: 0 for no effect and ±100 for the full control effect)
Summary of the method: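 Fluorescence at 460 and 530 nm (405 nm excitation) reports beta-lactamase from an ER stress response element in HeLa cells treated 5 hr at 37 C.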

[9] = qHTS assay to identify small molecule agonists of the endoplasmic reticulum stress response signaling pathway - cell viability counter screen (AID 1159517; calls by dose curve; note: series mostly up to about 61 µM; % is set by controls: 0 for no effect and ±100 for the full control effect; nearly all actives have a fitted effect of over 50% in size)
Summary of the method: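 ESRE-bla HeLa cells (1,500/well) were plated overnight at 37 C and exposed to compounds for 5 hr. After the 2 hr beta-lactamase substrate read, CellTiter-Glo went into the same wells, and luminescence was read after 30 min at room temperature.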

[10] = qHTS assay to identify small molecule agonists of the peroxisome proliferator-activated receptor delta (PPARd) signaling pathway - cell viability counter screen (AID 743211); note: % is set by controls: 0 for no effect and ±100 for the full control effect; nearly all actives have a fitted effect of over 55% in size
Summary of the method: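 Read-out: CellTiter-Glo luminescence, 30 min RT, measured in the same wells as the beta-lactamase reporter. Cells: GeneBLAzer PPAR delta UAS-bla HEK293H, 3000 cells/well, compound exposure 17 h at 37C.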

[11] = qHTS assay to identify small molecule antagonists of the farnesoid-X-receptor (FXR) signaling pathway - cell viability counter screen (AID 743221; active = well fitted cell-killing curve with a large enough effect in the repeat runs, not every such curve was filed as active)
Summary of the method: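 HEK 293T FXR-bla cells, 5 h pre-incubation; compound + CDCA 50 uM final, 16 h, 37 C; beta-lactamase FRET read first, then CellTiter-Glo luminescence, 30 min RT.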

[12] = qHTS assay to identify small molecule agonists of the AP-1 signaling pathway - cell viability counter screen (AID 1159525; calls by dose curve; note: nearly all actives have a fitted effect of over 55% in size)
Summary of the method: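 Intracellular ATP by Cell Titer Glo luminescence (30 min, RT) in the same ME-180 AP-1-bla wells after the 5 h compound exposure at 37 °C. Normalised to tetra n-octyl ammonium bromide and DMSO controls.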

[13] = molecular target: Peroxisome proliferator-activated receptor delta (Homo sapiens) (UniProt Q03181); assay: qHTS assay to identify small molecule agonists of the peroxisome proliferator-activated receptor delta (PPARd) signaling pathway (AID 743212; calls by dose curve; note: % is set by controls: 0 for no effect and ±100 for the full control effect)
Summary of the method: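 Beta-lactamase reporter readout: a ratiometric FRET signal from the LiveBLAzer substrate after 2 h at room temperature. Compound exposure at 37 °C in PPARδ-bla HEK293H cells driven by an upstream activator sequence.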

[14] = molecular target: Bile acid receptor (Homo sapiens) (UniProt Q96RI1); assay: qHTS assay to identify small molecule antagonists of the farnesoid-X-receptor (FXR) signaling pathway (AID 743217; active = well fitted inhibition curve with a large enough effect in the signal ratio in the repeat runs, not every such curve was filed as active; the % refers to the signal ratio; note: % is set by controls: 0 for no effect and ±100 for the full control effect)
Summary of the method: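 Test compounds are pin-transferred onto FXR-bla HEK 293T cells, then chenodeoxycholic acid is added at 50 uM final. After 16 h at 37 °C, LiveBLAzer B/G substrate is applied for 2 h at room temperature and fluorescence read.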

[15] = molecular target: Bile acid receptor (Homo sapiens) (UniProt Q96RI1); assay: qHTS assay to identify small molecule agonists of the farnesoid-X-receptor (FXR) signaling pathway (AID 743220; active = well fitted activation curve with a large enough effect in the signal ratio in the repeat runs, not every such curve was filed as active; the % refers to the signal ratio; note: % is set by controls: 0 for no effect and ±100 for the full control effect)
Summary of the method: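 FXR-UAS-bla HEK 293T cells carrying a UAS-driven beta-lactamase reporter were plated for 5 h at 37C/5% CO2, then exposed to DMSO-dissolved Tox21 10K compounds for 16 h at 37C. A LiveBLAzer B/G FRET substrate was loaded for 2 h at room temperature before fluorescence reading.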

[16] = molecular target: Vitamin D3 receptor (Homo sapiens) (UniProt P11473); assay: qHTS assay to identify small molecule agonists of the vitamin D receptor (VDR) signaling pathway (AID 743222; calls by dose curve; note: % is set by controls: 0 for no effect and ±100 for the full control effect)
Summary of the method: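 Tox21 cell reporter format: VDR-bla line, 16 h compound exposure in 5% CO2 at 37C, then fluorescence intensity after 2 h with LiveBLAzer B/G FRET substrate.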

[17] = molecular target: Vitamin D3 receptor (Homo sapiens) (UniProt P11473); assay: qHTS assay to identify small molecule antagonists of the vitamin D receptor (VDR) signaling pathway (AID 743223; active = well fitted inhibition curve with a large enough effect in the signal ratio in the repeat runs, not every such curve was filed as active; the % refers to the signal ratio; note: % is set by controls: 0 for no effect and ±100 for the full control effect)
Summary of the method: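 Beta-lactamase reporter read-out: FRET substrate fluorescence after 2 h at room temperature, following 16 h exposure of VDR-bla cells to test compound plus 3 nM (final) 1alpha,25-dihydroxyvitamin D3 agonist at 37C.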

[18] = qHTS assay to identify small molecule antagonists of the retinoid-related orphan receptor gamma (ROR-gamma) signaling pathway - cell viability counter screen (AID 1159520)
Summary of the method: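 Cytotoxicity was read from cellular ATP (CellTiter-Glo luminescence) after 16 hr at 37 C with 1 uM doxycycline induction. The inducer was added 2 hr after compound transfer to Tet-on ROR gamma CHO cells.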

[19] = molecular target: Nuclear receptor ROR-gamma (Homo sapiens) (UniProt P51449); assay: qHTS assay to identify small molecule antagonists of the retinoid-related orphan receptor gamma (ROR-gamma) signaling pathway (AID 1159521)
Summary of the method: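 Luminescence readout (ONE-Glo, 30 min RT) after 16 h doxycycline induction; loss of signal scored as antagonism. CHO cells with TET-inducible RORγ and RORE-LUC reporter; compounds added 2 h before 1 uM final doxycycline.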

[20] = qHTS assay to identify small molecule agonists of the AP-1 signaling pathway (AID 1159526; calls by dose curve; note: % is set by controls: 0 for no effect and ±100 for the full control effect)

Chain of Bile acid receptor (Homo sapiens) (Q96RI1 whole entry, looked up): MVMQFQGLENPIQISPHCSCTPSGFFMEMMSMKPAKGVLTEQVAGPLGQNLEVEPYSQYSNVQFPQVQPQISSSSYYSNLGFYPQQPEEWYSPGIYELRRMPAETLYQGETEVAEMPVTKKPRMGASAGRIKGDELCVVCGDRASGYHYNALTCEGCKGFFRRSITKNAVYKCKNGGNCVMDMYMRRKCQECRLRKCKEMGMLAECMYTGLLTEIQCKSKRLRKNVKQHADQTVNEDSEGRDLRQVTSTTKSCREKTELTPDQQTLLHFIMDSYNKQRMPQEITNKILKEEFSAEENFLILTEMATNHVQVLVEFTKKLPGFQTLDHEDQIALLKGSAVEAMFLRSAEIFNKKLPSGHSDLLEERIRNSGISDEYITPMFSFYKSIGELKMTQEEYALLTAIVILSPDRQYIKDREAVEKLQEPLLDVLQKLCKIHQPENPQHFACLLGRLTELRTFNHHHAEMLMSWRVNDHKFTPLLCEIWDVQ
Chain of Peroxisome proliferator-activated receptor delta (Homo sapiens) (Q03181 whole entry, looked up): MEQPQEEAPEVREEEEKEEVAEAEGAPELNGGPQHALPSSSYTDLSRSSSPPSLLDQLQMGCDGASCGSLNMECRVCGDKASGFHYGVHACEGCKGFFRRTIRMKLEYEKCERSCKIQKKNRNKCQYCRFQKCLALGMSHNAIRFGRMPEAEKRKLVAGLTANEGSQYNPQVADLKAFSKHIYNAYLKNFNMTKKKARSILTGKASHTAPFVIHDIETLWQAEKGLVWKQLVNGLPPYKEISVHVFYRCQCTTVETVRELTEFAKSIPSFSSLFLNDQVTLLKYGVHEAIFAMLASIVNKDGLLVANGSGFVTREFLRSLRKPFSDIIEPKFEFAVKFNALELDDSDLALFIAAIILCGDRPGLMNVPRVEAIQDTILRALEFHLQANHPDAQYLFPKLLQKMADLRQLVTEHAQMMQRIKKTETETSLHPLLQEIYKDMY
Chain of Vitamin D3 receptor (Homo sapiens) (P11473 whole entry, looked up): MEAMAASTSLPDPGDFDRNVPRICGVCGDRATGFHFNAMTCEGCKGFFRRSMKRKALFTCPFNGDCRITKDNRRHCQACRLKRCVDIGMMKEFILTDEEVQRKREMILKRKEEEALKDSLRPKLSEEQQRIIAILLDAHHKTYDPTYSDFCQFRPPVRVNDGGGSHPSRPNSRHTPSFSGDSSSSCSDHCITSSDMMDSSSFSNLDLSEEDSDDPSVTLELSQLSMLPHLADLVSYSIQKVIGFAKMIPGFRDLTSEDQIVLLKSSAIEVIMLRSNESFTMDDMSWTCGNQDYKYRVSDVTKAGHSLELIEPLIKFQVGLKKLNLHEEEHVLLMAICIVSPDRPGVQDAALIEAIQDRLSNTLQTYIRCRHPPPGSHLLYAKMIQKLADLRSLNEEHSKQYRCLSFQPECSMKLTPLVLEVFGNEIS

CCCCC1C(=O)N(c2ccccc2)N(c2ccc(O)cc2)C1=O (stereo unspecified)
inactive: Potency [1] | Potency [2] | Potency [3] | Potency [4] | Potency [5] | outcome [6] | outcome [7] | outcome [8] | outcome [9]

CCN(Cc1cccc(S(=O)(=O)O)c1)c1ccc(C(=C2C=CC(=[N+](CC)Cc3cccc(S(=O)(=O)[O-])c3)C=C2)c2ccccc2)cc1
inactive: Potency [10] | Potency [1] | Potency [3] | Potency [11] | Potency [4] | outcome [6] | outcome [7] | outcome [8] | outcome [9] | outcome [12]

CCC(=O)OC/C=C/c1ccccc1
inactive: Potency [10] | Potency [13] | Potency [1] | Potency [2] | Potency [14] | Potency [3] | Potency [15] | Potency [11] | outcome [16] | outcome [17] | Potency [4] | Potency [5] | outcome [6] | outcome [7] | outcome [8] | Potency [18] | Potency [19] | outcome [12] | outcome [20]

CCCCCCCCCCOS(=O)(=O)O
inactive: Potency [10] | Potency [14] | Potency [15] | Potency [11] | outcome [17] | Potency [4] | Potency [5] | outcome [6] | outcome [7] | outcome [8] | outcome [9] | outcome [12]

CCCCCCCCSCCO
inactive: Potency [10] | Potency [13] | Potency [1] | Potency [2] | Potency [14] | Potency [3] | Potency [15] | Potency [11] | Potency [4] | Potency [5] | outcome [6] | outcome [7] | outcome [8] | Potency [18] | Potency [19] | outcome [20]

CCCCCCCCCCCCCCCCBr
inactive: Potency [10] | Potency [13] | Potency [1] | Potency [2] | Potency [3] | Potency [11] | outcome [16] | outcome [17] | Potency [4] | Potency [5] | outcome [6] | outcome [7] | outcome [8] | activity, negative = cytotoxicity [18] 1.45% [at 19 µM] | activity change, negative = inhibition [19] 15.4% [at 19 µM] | viability change, negative = cytotoxic [12] 3.43% [at 15.8 µM] | activation [20] -6.6% [at 15.8 µM]

C=CCCCCCCCCCCCCCCCC
inactive: activity change, negative = cytotoxicity [10] -1.2% [at 5.95 µM] | activation [13] -3.43% [at 5.95 µM] | ratio activity, negative = inhibition [2] -0.434% [at 6.26 µM] | activity change, negative = inhibition [14] -5.71% [at 5.95 µM] | viability change, negative = cytotoxic [3] 4.85% [at 5.95 µM] | activation [15] -1.74% [at 5.95 µM] | activity change, negative = cytotoxicity [11] -0.119% [at 5.95 µM] | activation [16] -0.178% [at 6.01 µM] | activity change, negative = inhibition [17] 7.35% [at 6.95 µM] | activity change, negative = cytotoxicity [4] 7.44% [at 5.95 µM] | viability change, negative = cytotoxic [5] 8.8% [at 6.95 µM] | activation [6] 0.162% [at 6.95 µM] | activity, negative = cytotoxic [7] -0.437% [at 6.95 µM] | activation [8] 3.12% [at 6.95 µM] | activity, negative = cytotoxicity [18] 6.9% [at 8.39 µM] | activity change, negative = inhibition [19] 11.3% [at 8.39 µM] | activation [20] -4.53% [at 6.97 µM]

COC(=O)c1cc(S(N)(=O)=O)ccc1OC
inactive: Potency [10] | Potency [1] | Potency [14] | Potency [3] | Potency [15] | Potency [11] | outcome [16] | outcome [17] | Potency [4] | Potency [5] | outcome [6] | outcome [7] | outcome [8] | Potency [18] | Potency [19] | outcome [12] | outcome [20]

c1cnc2c(n1)CCCC2
inactive: Potency [10] | Potency [13] | Potency [1] | Potency [2] | Potency [3] | Potency [11] | outcome [16] | outcome [17] | Potency [4] | Potency [5] | outcome [6] | outcome [7] | outcome [8] | Potency [18] | Potency [19] | outcome [12] | outcome [20]

O=C(/C=C/c1ccccc1)OCCCc1ccccc1
inactive: Potency [10] | Potency [13] | Potency [2] | Potency [11] | outcome [16] | outcome [17] | Potency [4] | Potency [5] | outcome [6] | outcome [7] | outcome [8] | Potency [18] | Potency [19] | outcome [12] | outcome [20]

C=CC(=C)CCCC(C)(C)OC(C)=O
inactive: Potency [10] | Potency [13] | Potency [1] | Potency [2] | Potency [3] | Potency [11] | outcome [16] | Potency [4] | outcome [6] | outcome [7] | outcome [8] | Potency [19] | outcome [20]

CCCC1C(CC)=CC(CC)=CN1c1ccccc1 (stereo unspecified)
inactive: Potency [13] | Potency [1] | Potency [2] | Potency [14] | Potency [3] | Potency [15] | Potency [11] | outcome [16] | outcome [6] | outcome [7] | outcome [8] | outcome [9] | outcome [20]

C[C@]12CCC(=O)C=C1C=C[C@@H]1[C@@H]2CC[C@@]2(C)[C@H]1CC[C@@]21CCC(=O)O1
inactive: Potency [10] | Potency [13] | Potency [1] | Potency [2] | Potency [11] | Potency [4] | Potency [5] | outcome [6] | outcome [7] | outcome [8] | outcome [9] | outcome [12]

CC(C)C(OC(=O)c1ccccc1)C(C)(C)COC(=O)c1ccccc1 (stereo unspecified)
inactive: Potency [10] | Potency [13] | Potency [1] | Potency [2] | Potency [3] | Potency [11] | outcome [17] | Potency [5] | outcome [6] | outcome [7] | outcome [8] | outcome [9] | outcome [20]

NC(=O)Nc1ccc(Cl)c(Cl)c1
inactive: Potency [10] | Potency [13] | Potency [2] | Potency [14] | Potency [3] | Potency [15] | Potency [11] | outcome [16] | outcome [17] | Potency [4] | Potency [5] | outcome [6] | outcome [7] | outcome [8] | outcome [9] | outcome [20]
